Measurements from PubChem BioAssay AID1159580 (chemical genetic matrix, 2015).
Several values for one entry are separate records, joined by “and”; a condition that tells them apart may be missing. Identical values can stand only once. Out of some 5,500 compounds screened, about 2,000 (36%) were called active. Inconclusive results (about 18%) are left out. No stated cut-off is given here; in the data, active means normalized growth mostly below about 0.91 (no sharp cut-off); inconclusive means no clear call, values can overlap the other calls; inactive means mostly above about 0.92. The list shows a part of the results.

Test: chemical genetic growth profiling, strain panel (AID 1159580);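 further: tested at 20 µM; growth read once vehicle control cultures reached saturation at 30 °C; 1 = growth at the plate median or of vehicle wells; lower values mean less growth of the strain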
Settings: S. cerevisiae deletion strains, growth OD

Measured: normalized growth

Cc1ncc(CNC(=O)N(CCCl)N=O)c(N)n1
inactive: locus YAL013W, strain DEP1, hits give low values 1.01 and 1 | locus YAL021C, strain ccr4, hits give low values 0.948 | locus YAL026C, strain drs2, hits give low values 1.02 | locus YAL030W, strain snc1, hits give low values 1.01 | locus YAL040C, strain CLN3, hits give low values 0.981 | locus YBL061C, strain skt5, hits give low values 1.01 | locus YBR009C, strain hhf1, hits give low values 0.992 | locus YBR021W, strain FUR4, hits give low values 0.994 | locus YBR023C, strain chs3, hits give low values 1 | locus YBR171W, strain sec66, hits give low values 1.02 | locus YBR229C, strain ROT2, hits give low values 1.03 | locus YBR231C, strain swc5, hits give low values 1.03 | locus YBR279W, strain paf1, hits give low values 1 | locus YCL011C, strain gbp2, hits give low values 1 | locus YCL016C, strain dcc1, hits give low values 0.978 | locus YCL029C, strain bik1, hits give low values 0.985 | locus YCL061C, strain MRC1 (second series), hits give low values 1 | locus YCL061C, strain MRC1, hits give low values 0.999 | locus YCL069W, strain vba3, hits give low values 1.01 | locus YCR088W, strain abp1, hits give low values 1.01 | locus YDL005C, strain med2, hits give low values 1.01 | locus YDL035C, strain GPR1, hits give low values 1 | locus YDL040C, strain nat1, hits give low values 1.02 | locus YDL074C, strain BRE1, hits give low values 1.02 | locus YDL101C, strain DUN1, hits give low values 1.01 | locus YDL134C, strain PPH21, hits give low values 1.03 | locus YDL185W, strain tfp1, hits give low values 0.985 | locus YDL192W, strain arf1, hits give low values 0.997 | locus YDR001C, strain nth1, hits give low values 1.01 | locus YDR069C, strain doa4, hits give low values 1.02 | locus YDR101C, strain arx1, hits give low values 0.983 | locus YDR137W, strain rgp1, hits give low values 1.04 | locus YDR150W, strain NUM1, hits give low values 1.03 and 0.998 | locus YDR159W, strain sac3, hits give low values 1.08 | locus YDR162C, strain NBP2, hits give low values 1 | locus YDR195W, strain ref2 0.993 | locus YDR297W, strain sur2, hits give low values 1.02 | locus YDR318W, strain mcm21, hits give low values 1 | locus YDR334W, strain swr1, hits give low values 1.02 | locus YDR335W, strain msn5, hits give low values 1.01 | locus YDR363W, strain ESC2, hits give low values 1 | locus YDR388W, hits give low values 0.986 | locus YDR392W, strain spt3, hits give low values 0.917 | locus YDR502C, strain sam2, hits give low values 0.99 | locus YEL003W, strain gim4, hits give low values 1.01 | locus YEL037C, strain rad23, hits give low values 1.01 | locus YEL061C, strain CIN8 (second series), hits give low values 1.01 | locus YEL061C, strain CIN8, hits give low values 1.02 | locus YER002W, strain NOP16, hits give low values 1 | locus YER015W, strain faa2, hits give low values 0.982 | locus YER016W, strain bim1, hits give low values 1.02 | locus YER110C, hits give low values 0.979 | locus YER111C, strain swi4, hits give low values 1.01 | locus YER155C, strain BEM2 (second series), hits give low values 1.03 | locus YER155C, strain BEM2, hits give low values 1 | locus YER167W, strain BCK2, hits give low values 1.01 | locus YFR010W, strain ubp6, hits give low values 1.01 | locus YGL078C, strain dbp3, hits give low values 0.991 | locus YGL086W, strain mad1, hits give low values 1 | locus YGL167C, strain pmr1, hits give low values 1 | locus YGL173C, strain kem1, hits give low values 1.01 | locus YGL227W, strain vid30, hits give low values 1.01 | locus YGL240W, strain doc1, hits give low values 1.01 | locus YGL248W, strain PDE1, hits give low values 1.02 | locus YGL253W, strain hxk2, hits give low values 1.01 | locus YGR078C, strain PAC10, hits give low values 1.01 | locus YGR135W, strain pre9, hits give low values 1 | locus YGR229C, strain SMI1, hits give low values 0.994 | locus YGR252W, strain gcn5, hits give low values 0.976 | locus YHR013C, strain ard1, hits give low values 1 | locus YHR027C, strain rpn1, hits give low values 1.04 | locus YHR030C, strain SLT2, hits give low values 1.02 and 0.958 | locus YHR079C, strain IRE1 (second series), hits give low values 0.984 | locus YHR079C, strain IRE1, hits give low values 0.957 | locus YHR094C, strain hxt1, hits give low values 0.989 | locus YHR129C, strain ARP1, hits give low values 1.02 | locus YHR142W, strain chs7, hits give low values 1.01 | locus YHR200W, strain rpn10, hits give low values 0.988 | locus YIL066C, strain RNR3, hits give low values 1.02 | locus YIL073C, strain SPO22, hits give low values 0.994 | locus YIL125W, strain kgd1, hits give low values 0.995 | locus YIR030C, strain dcg1, hits give low values 0.987 | locus YJL092W, strain hpr5, hits give low values 0.978 | locus YJL095W, strain BCK1 (second series), hits give low values 1.03 | locus YJL095W, strain BCK1, hits give low values 0.999 and 0.951 | locus YJL115W, strain asf1, hits give low values 1.01 | locus YJL129C, strain trk1, hits give low values 1.03 | locus YJL134W, strain LCB3, hits give low values 1.02 | locus YJL154C, strain vps35, hits give low values 1.01 | locus YJL164C, strain tpk1, hits give low values 0.988 | locus YJL166W, strain qcr8, hits give low values 1.01 | locus YJL168C, strain set2, hits give low values 0.99 | locus YJL187C, strain SWE1 (second series), hits give low values 1.02 | locus YJL187C, strain SWE1, hits give low values 0.993 | locus YJR043C, strain POL32, hits give low values 0.902 | locus YJR066W, strain TOR1, hits give low values 0.901
